Activity calls are given as the source filed them. Rule for the calls: active = hit-call score of the fitted dose curve at least 0.9, where 1 is the maximum; inactive = score below 0.9.
Columns and labels:
Details in all cases: mRNA level, 48 h; actives raise or lower the signal
[1] = read-out: DNA damage-inducible transcript 3 (DDIT3), DDIT3 (gene 1649); experiment: LTEA_HepaRG_DDIT3: Life Technologies and Expression Analysis (LTEA) Assay for DNA damage-inducible transcript 3 (DDIT3) using HepaRG (AID 2283488)
In short: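 HepaRG plated 48 h, switched to serum-free induction medium, dosed 48 h (100 uM top, half-log, 8 pts, 0.5% DMSO, n=2); RNA isolated; DDIT3 by qRT-PCR; bidirectional curve fit vs DMSO.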

[2] = read-out: Pro-epidermal growth factor (Homo sapiens) (UniProt P01133); experiment: LTEA_HepaRG_EGF: Life Technologies and Expression Analysis (LTEA) Assay for Epidermal growth factor (EGF) using HepaRG (AID 2283489)
In short: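 HepaRG cells (~100,000/well, 48 h pre-culture) exposed in duplicate for 48 h in serum-free induction medium to 8 half-log concentrations up to 100 uM in 0.5% DMSO. EGF mRNA by qRT-PCR, normalized to ACTB/GAPDH/POLR2A; bidirectional fit versus DMSO.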

[3] = read-out: Early growth response protein 1 (EGR1) transcription factor, EGR1 (gene 1958); experiment: LTEA_HepaRG_EGR1: Life Technologies and Expression Analysis (LTEA) Assay for Early growth response protein 1 (EGR1) transcription factor using HepaRG (AID 2283490)
In short: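 Differentiated human HepaRG cells in serum-free induction medium were exposed in duplicate for 48 h to eight concentrations (top 100 uM, half-log steps) in 0.5% DMSO. EGR1 mRNA was quantified by qRT-PCR, normalized to ACTB, GAPDH and POLR2A, and fitted bidirectionally versus DMSO.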

[4] = read-out: Ezrin (EZR), EZR (gene 7430); experiment: LTEA_HepaRG_EZR: Life Technologies and Expression Analysis (LTEA) Assay for Ezrin (EZR) using HepaRG (AID 2283491)
In short: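 EZR transcript levels came from Fluidigm qRT-PCR and were normalized to three housekeeping genes after 48 h chemical exposure of HepaRG cells. Dosing used an 8-point half-log series with a 100 uM top concentration in 0.5% DMSO, tested in duplicate; both directions were fitted versus vehicle.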

[5] = read-out: Fatty Acid-Binding Protein 1 (FABP1), FABP1 (gene 2168); experiment: LTEA_HepaRG_FABP1: Life Technologies and Expression Analysis (LTEA) Assay for Fatty Acid-Binding Protein 1 (FABP1) using HepaRG (AID 2283494)
In short: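 Differentiated human HepaRG cells were exposed in duplicate for 48 h in serum-free induction medium to 8-point half-log concentration series topping at 100 uM in 0.5% DMSO. FABP1 mRNA measured by TaqMan qRT-PCR, normalized to ACTB/GAPDH/POLR2A; bidirectional fit versus DMSO.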

[6] = read-out: Glutathione S-Transferase (GSTA2), GSTA2 (gene 2939); experiment: LTEA_HepaRG_GSTA2: Life Technologies and Expression Analysis (LTEA) Assay for Glutathione S-Transferase (GSTA2) using HepaRG (AID 2283497)
In short: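 Human HepaRG cells, plated 48 h, then exposed in serum-free induction medium for 48 h to eight half-log concentrations up to 100 uM in 0.5% DMSO, duplicate. GSTA2 mRNA by qRT-PCR, normalized to ACTB/GAPDH/POLR2A; bidirectional fit versus DMSO.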

[7] = read-out: Glutamate-cysteine ligase catalytic (GCLC), GCLC (gene 2729); experiment: LTEA_HepaRG_GCLC: Life Technologies and Expression Analysis (LTEA) Assay for Glutamate-cysteine ligase catalytic (GCLC) using HepaRG (AID 2283498)
In short: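 Differentiated human HepaRG cells, plated 48 h then switched to serum-free induction medium, were exposed in duplicate for 48 h to 8 half-log concentrations topping at 100 uM in 0.5% DMSO. GCLC mRNA was quantified by qRT-PCR against ACTB, GAPDH and POLR2A.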

[8] = read-out: growth arrest and DNA damage 45 (GADD45G), GADD45G (gene 10912); experiment: LTEA_HepaRG_GADD45G: Life Technologies and Expression Analysis (LTEA) Assay for growth arrest and DNA damage 45 (GADD45G) using HepaRG (AID 2283499)
In short: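 Differentiated human HepaRG cells, 48 h post-plating, exposed 48 h in serum-free induction medium to 8 half-log concentrations (top 100 uM, 0.5% DMSO) in duplicate. GADD45G mRNA measured by Fluidigm TaqMan qRT-PCR, normalized to ACTB, GAPDH, POLR2A; bidirectional fit versus DMSO.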

[9] = read-out: Glutamate-cysteine ligase regulatory (GCLM), GCLM (gene 2730); experiment: LTEA_HepaRG_GCLM: Life Technologies and Expression Analysis (LTEA) Assay for Glutamate-cysteine ligase regulatory (GCLM) using HepaRG (AID 2283500)
In short: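 Cells were plated, cultured 48 h, switched to serum-free induction medium, then dosed in duplicate for 48 h at eight half-log concentrations up to 100 uM. RNA was then profiled by qRT-PCR; gain or loss versus DMSO was fitted.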

[10] = read-out: Glutathione S-transferase M3 (GSTM3), GSTM3 (gene 2947); experiment: LTEA_HepaRG_GSTM3: Life Technologies and Expression Analysis (LTEA) Assay for Glutathione S-transferase M3 (GSTM3) using HepaRG (AID 2283501)
In short: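 Differentiated human HepaRG cells were exposed in duplicate for 48 h in serum-free induction medium, 8 points from 100 uM top in half-log steps, 0.5% DMSO. GSTM3 mRNA was measured by TaqMan qRT-PCR, normalized to ACTB, GAPDH and POLR2A; bidirectional fit versus DMSO.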

[11] = read-out: Heat shock 70 kDa protein 1 (HSPA1A), gene 3303; experiment: LTEA_HepaRG_HSPA1A: Life Technologies and Expression Analysis (LTEA) Assay for Heat shock 70 kDa protein 1 (HSPA1A) using HepaRG (AID 2283502)
In short: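 Readout is HSPA1A transcript level by microfluidic qRT-PCR, normalized to three housekeeping genes and analysed for gain or loss of signal relative to 0.5% DMSO. Human HepaRG cultures received test chemicals for 48 h at up to 100 uM.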

[12] = read-out: Hypoxia-inducible factor 1-alpha (Homo sapiens) (UniProt Q16665); experiment: LTEA_HepaRG_HIF1A: Life Technologies and Expression Analysis (LTEA) Assay for Hypoxia-inducible factor 1 (HIF1A) Trancription factor using HepaRG (AID 2283503)
In short: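 Differentiated HepaRG cells in serum-free induction medium exposed 48 h, in duplicate, to 8-point half-log series from 100 uM in 0.5% DMSO. HIF1A mRNA measured by TaqMan qRT-PCR, normalized to ACTB/GAPDH/POLR2A, fitted bidirectionally versus DMSO.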

[13] = read-out: 3-Hydroxy-3-Methylglutaryl-CoA Synthase 2 (HMGCS2), HMGCS2 (gene 3158); experiment: LTEA_HepaRG_HMGCS2: Life Technologies and Expression Analysis (LTEA) Assay for 3-Hydroxy-3-Methylglutaryl-CoA Synthase 2 (HMGCS2) using HepaRG (AID 2283504)
In short: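 Human HepaRG cells in serum-free induction medium were exposed in duplicate for 48 h to 8-point half-log series from 100 uM top in 0.5% DMSO. HMGCS2 mRNA measured by TaqMan qRT-PCR, normalised to ACTB, GAPDH, POLR2A; bidirectional fit versus DMSO.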

[14] = read-out: Insulin Like Growth Factor 1 (IGF1), IGF1 (gene 3479); experiment: LTEA_HepaRG_IGF1: Life Technologies and Expression Analysis (LTEA) Assay for Insulin Like Growth Factor 1 (IGF1) using HepaRG (AID 2283506)
In short: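 HepaRG, plated 48 h, then switched to serum-free induction media; test chemical 8-pt half-log from 100 uM (0.5% DMSO), duplicate, 48 h. Lysis in RLT, TaqMan qRT-PCR, norm. ACTB/GAPDH/POLR2A. Bidirectional fit vs DMSO.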

[15] = read-out: Intercellular Adhesion Molecule 1 (ICAM1), ICAM1 (gene 3383); experiment: LTEA_HepaRG_ICAM1: Life Technologies and Expression Analysis (LTEA) Assay for Intercellular Adhesion Molecule 1 (ICAM1) using HepaRG (AID 2283507)
In short: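 Differentiated human HepaRG cells in serum-free induction medium exposed 48 h in duplicate to 8 half-log concentrations (top 100 uM, 0.5% DMSO). ICAM1 mRNA quantified by TaqMan qRT-PCR, normalized to ACTB, GAPDH and POLR2A; bidirectional fitting versus DMSO.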

CYP3A5 (gene 1577) = experiment: LTEA_HepaRG_CYP3A5: Life Technologies and Expression Analysis (LTEA) Assay for CYP3A5 using HepaRG (AID 2283493)
In short: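 HepaRG plated 48 h, switched to serum-free induction medium, chemicals added 48 h (max 100 uM, half-log, 0.5% DMSO). RNA isolated; CYP3A5 by TaqMan qRT-PCR. Gain/loss vs DMSO.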

[16] = read-out: Cytochrome P450 4A22 (Homo sapiens) (UniProt Q5TCH4); experiment: LTEA_HepaRG_CYP4A22: Life Technologies and Expression Analysis (LTEA) Assay for Cytochrome P450 4A22 (CYP4A22) using HepaRG (AID 2283495)
In short: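 Differentiated HepaRG cells in serum-free induction medium exposed 48 h in duplicate to eight half-log concentrations up to 100 uM in 0.5% DMSO. CYP4A22 mRNA quantified by TaqMan qRT-PCR, normalized to ACTB, GAPDH and POLR2A; bidirectional fit versus DMSO.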

HGF (gene 3082) = experiment: LTEA_HepaRG_HGF: Life Technologies and Expression Analysis (LTEA) Assay for Hepatocyte Growth Facto (HGF) using HepaRG (AID 2283505)
In short: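 Differentiated HepaRG cells in serum-free induction medium exposed 48 h in duplicate, 8 half-log concentrations from 100 uM in 0.5% DMSO. HGF mRNA by qRT-PCR, normalised to ACTB, GAPDH, POLR2A; bidirectional fitting.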

[17] = read-out: Cytochrome P450 3A7 (Homo sapiens) (UniProt P24462); experiment: LTEA_HepaRG_CYP3A7: Life Technologies and Expression Analysis (LTEA) Assay for CYP3A7 using HepaRG (AID 2283492)
In short: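 Differentiated HepaRG cells in serum-free induction medium exposed 48 h in duplicate to 8-point half-log series from 100 uM top in 0.5% DMSO. CYP3A7 mRNA by qRT-PCR, normalized to ACTB/GAPDH/POLR2A, bidirectional fit versus DMSO.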

[18] = read-out: Cytochrome P450 7A1 (Homo sapiens) (UniProt P22680); experiment: LTEA_HepaRG_CYP7A1: Life Technologies and Expression Analysis (LTEA) Assay for Cytochrome P450 7A1 (CYP7A1) using HepaRG (AID 2283496)
In short: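 HepaRG cells plated 48 h, then switched to serum-free induction medium and exposed in duplicate for 48 h to 8-point half-log series from 100 uM in 0.5% DMSO. CYP7A1 mRNA by qRT-PCR (TaqMan), normalized to ACTB/GAPDH/POLR2A; bidirectional fit versus DMSO.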

Measured: AC50

Hypoxia-inducible factor 1-alpha (Homo sapiens), sequence (Q16665 whole entry, looked up): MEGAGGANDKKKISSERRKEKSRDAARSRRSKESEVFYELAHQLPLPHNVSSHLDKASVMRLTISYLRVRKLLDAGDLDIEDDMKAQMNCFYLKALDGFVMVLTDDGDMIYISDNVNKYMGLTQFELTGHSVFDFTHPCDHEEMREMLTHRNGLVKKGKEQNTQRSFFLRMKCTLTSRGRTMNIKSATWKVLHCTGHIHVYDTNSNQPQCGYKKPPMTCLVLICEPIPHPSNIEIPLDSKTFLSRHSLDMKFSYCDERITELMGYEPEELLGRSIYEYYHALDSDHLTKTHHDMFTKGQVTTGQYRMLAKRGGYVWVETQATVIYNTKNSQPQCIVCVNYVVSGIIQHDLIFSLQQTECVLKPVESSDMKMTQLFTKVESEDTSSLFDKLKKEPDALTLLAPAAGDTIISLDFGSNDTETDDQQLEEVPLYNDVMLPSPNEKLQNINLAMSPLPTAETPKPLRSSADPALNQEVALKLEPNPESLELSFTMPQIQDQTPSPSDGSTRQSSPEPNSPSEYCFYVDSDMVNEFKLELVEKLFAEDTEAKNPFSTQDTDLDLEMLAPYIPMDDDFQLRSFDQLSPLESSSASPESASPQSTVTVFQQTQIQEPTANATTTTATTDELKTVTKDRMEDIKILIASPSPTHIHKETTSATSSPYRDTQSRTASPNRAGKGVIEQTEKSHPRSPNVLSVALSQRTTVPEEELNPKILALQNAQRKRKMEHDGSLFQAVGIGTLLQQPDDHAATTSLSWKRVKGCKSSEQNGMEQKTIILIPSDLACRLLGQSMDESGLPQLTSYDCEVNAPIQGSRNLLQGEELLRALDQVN
Cytochrome P450 3A7 (Homo sapiens), sequence (P24462 whole entry, looked up): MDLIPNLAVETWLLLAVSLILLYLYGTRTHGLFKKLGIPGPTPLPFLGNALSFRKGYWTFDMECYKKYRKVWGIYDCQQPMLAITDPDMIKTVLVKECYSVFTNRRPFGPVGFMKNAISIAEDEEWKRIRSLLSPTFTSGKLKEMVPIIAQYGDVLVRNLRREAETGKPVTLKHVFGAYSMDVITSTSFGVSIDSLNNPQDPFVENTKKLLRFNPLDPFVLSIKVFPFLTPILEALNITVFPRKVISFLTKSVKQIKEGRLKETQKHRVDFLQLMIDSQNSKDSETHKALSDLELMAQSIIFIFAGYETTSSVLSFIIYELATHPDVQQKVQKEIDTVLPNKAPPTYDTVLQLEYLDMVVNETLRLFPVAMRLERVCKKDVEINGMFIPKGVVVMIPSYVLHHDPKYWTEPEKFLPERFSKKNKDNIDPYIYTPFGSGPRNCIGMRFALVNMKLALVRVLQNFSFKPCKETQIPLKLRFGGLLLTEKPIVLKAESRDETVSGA

CC(C)(C)c1cc(O)c(C(C)(C)C)cc1O
inactive: [2] | [4] | [7] | [8] | [9] | [11]
active: [1] 50 µM | [3] 50 µM | [5] 94.3 µM | [6] 77.8 µM | [10] 50 µM | [12] 78.5 µM | [13] 78.2 µM | [14] 82.4 µM | [15] 50 µM

CCCCCC(=O)O
inactive: [1] | [2] | [3] | [4] | CYP3A5 (gene 1577) | [5] | [16] | [6] | [7] | [8] | [9] | [10] | [12] | [13] | HGF (gene 3082) | [14] | [15]

CCCCCCCCCCCCCCCC
inactive: [1] | [2] | [3] | [4] | CYP3A5 (gene 1577) | [5] | [16] | [6] | [8] | [9] | [10] | [12] | [13] | [14] | [15]

CN[C@H]1CC[C@@H](c2ccc(Cl)c(Cl)c2)c2ccc(S(N)(=O)=O)cc21
active: [1] 63 µM | [3] 83 µM | [5] 50 µM | [16] 15.8 µM | [18] 12.2 µM | [8] 71.1 µM | [11] 72.1 µM | [13] 50 µM | [14] 87.7 µM | [15] 74.8 µM
inactive: [2] | [4] | [17] | CYP3A5 (gene 1577) | [6] | [9] | [10] | [12] | HGF (gene 3082)

CNC(=O)[C@H]1O[C@@H](n2cnc3c(NCc4cc(Cl)ccc4OCc4cc(C)no4)ncnc32)[C@H](O)[C@@H]1N
inactive: [1] | [2] | [3] | [4] | CYP3A5 (gene 1577) | [5] | [16] | [18] | [6] | [7] | [8] | [9] | [10] | [11] | [12] | [13] | HGF (gene 3082) | [14] | [15]

O=C(O)CCCCC(=O)O
inactive: [1] | [2] | [3] | [4] | [17] | CYP3A5 (gene 1577) | [5] | [16] | [18] | [6] | [7] | [8] | [9] | [10] | [11] | [12] | [13] | [14] | [15]

Reference: PubChem BioAssay (EPA / NIEHS)
